# From PubChem
# hNpr1 antagonist = human Npr1 receptor antagonism; HEK293 hNpr1 GloSensor cGMP, ANP-stimulated luminescence; Potency, µM (doses to about 46.3 µM), inactives show at the highest dose activity change, negative = inhibition, usual class: inhibitors; hit rate 1.6% among 76,000; AID 1347048; calls by dose curve; further: nearly all actives have a fitted effect of over 60% in size
# Target sequence (P16066 whole entry, looked up): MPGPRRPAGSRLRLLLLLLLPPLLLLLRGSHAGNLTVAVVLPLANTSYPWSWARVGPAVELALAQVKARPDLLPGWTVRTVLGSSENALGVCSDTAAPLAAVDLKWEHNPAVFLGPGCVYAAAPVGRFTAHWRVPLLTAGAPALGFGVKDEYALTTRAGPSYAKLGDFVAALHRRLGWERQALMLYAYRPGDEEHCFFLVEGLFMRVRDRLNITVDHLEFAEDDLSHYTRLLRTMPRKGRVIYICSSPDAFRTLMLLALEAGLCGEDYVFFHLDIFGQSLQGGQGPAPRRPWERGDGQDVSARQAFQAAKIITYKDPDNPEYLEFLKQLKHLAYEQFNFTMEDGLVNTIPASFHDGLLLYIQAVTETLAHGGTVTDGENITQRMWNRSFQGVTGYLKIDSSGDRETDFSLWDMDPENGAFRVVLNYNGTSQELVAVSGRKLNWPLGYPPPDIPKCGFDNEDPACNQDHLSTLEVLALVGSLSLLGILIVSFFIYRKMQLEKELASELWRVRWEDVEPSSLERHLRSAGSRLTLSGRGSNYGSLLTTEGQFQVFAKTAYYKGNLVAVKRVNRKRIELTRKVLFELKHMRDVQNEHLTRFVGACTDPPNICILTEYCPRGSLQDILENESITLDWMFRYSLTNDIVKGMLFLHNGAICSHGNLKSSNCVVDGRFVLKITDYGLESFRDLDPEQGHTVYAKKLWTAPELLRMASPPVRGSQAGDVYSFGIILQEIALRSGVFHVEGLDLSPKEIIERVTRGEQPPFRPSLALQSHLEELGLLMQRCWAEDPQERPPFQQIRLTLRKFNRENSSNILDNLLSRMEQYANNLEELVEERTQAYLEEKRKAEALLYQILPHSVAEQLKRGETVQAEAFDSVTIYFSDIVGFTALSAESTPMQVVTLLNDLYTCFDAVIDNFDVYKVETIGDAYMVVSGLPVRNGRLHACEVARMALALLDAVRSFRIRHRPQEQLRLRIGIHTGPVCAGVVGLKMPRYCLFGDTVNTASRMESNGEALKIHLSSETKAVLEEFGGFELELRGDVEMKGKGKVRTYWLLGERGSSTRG
#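 Compound pre-incubated 30 min at room temperature on GloSensor-loaded HEK293 cells stably carrying hNpr1 and the pGS-40F cGMP biosensor. Stimulation uses hNppA at 0.1 nM final; luminescence is taken at baseline and 20 min post-agonist.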
# SNCA expr inh = inhibitors of alpha-synuclein (SNCA) gene expression | AID 1671194 | HEK-293 SNCA-luciferase knock-in, luminescence, 24 h | Potency, µM (titrated, usually from 57.2 µM), for inactives: at the top dose activity change, negative = inhibition, hits mostly inhibitors | hit rate 0.17% among 140,000;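 further: plate controls were DMSO cells for no effect and cell-free wells for full effect; nearly all actives have a fitted effect of over 45% in size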
# Luciferase inh = inhibitors of firefly (Photinus pyralis) luciferase; AID 1347043; purified P. pyralis luciferase, luminescence, biochemical; Potency, µM (highest dose often 115 µM), most hits filed as inhibitors; hit rate 2.5% among 76,000; further: nearly all actives have a fitted effect of over 65% in size
#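 FLuc 10nM, D-luciferin 10uM, ATP 10uM, Mg acetate 10mM, Tris acetate pH 7.5, Tween/BSA; cpd qHTS; enzyme added last; CCD luminescence.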
# HEK293 tox = cytotoxic compounds in HEK 293 cells; HEK 293 viability, ATP luminescence (CellTiter-Glo), 48-72 h; Potency, µM (doses to about 115 µM), for inactives: at the top dose activity change, negative = cytotoxicity, hits mostly inhibitors; hit rate 6.6% among 94,000; further: nearly all actives have a fitted effect of over 60% in size
#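 HEK 293 cells at 250 cells/well were exposed to compounds by pintool transfer for 48 or 72 hr at 37 degree Celsius, 5% CO2. Viability was read as ATP-coupled luminescence with CellTiter-Glo after 10 min at room temperature.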
# 3T3 cytotox = NIH 3T3 cell cytotoxicity | NIH 3T3 viability, CellTiter-Glo ATP luminescence, 48-72 h | Potency, µM (series often up to 96.7 µM), for the others: at the highest dose activity change, negative = cytotoxicity, most hits filed as inhibitors | hit rate 4.3% among 94,000; further: nearly all actives have a fitted effect of over 55% in size
#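 ATP-dependent luminescence (CellTiter-Glo) served as the viability signal for NIH 3T3 cells treated with compound for 48 or 72 hr at 37 °C.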
# HEK293 viab = counter-screen for SNCA expression inhibitors: cell viability; HEK-293-SNCA-luc viability, GF-AFC fluorescence, 24 h; hit rate 0.12% among 150,000; Potency, µM (highest dose often 57.1 µM), for inactives: top-dose activity change, negative = cytotoxicity, actives largely listed as cytotoxic;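 further: 0% = DMSO-treated cells and -100% = medium-only wells without cells; nearly all actives have a fitted effect of over 30% in size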
#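 HEK-293-SNCA-luc cells (1500/well) plated 24 h, then exposed 24 h to a dilution series; GF-AFC added 30 min at 37C, fluorescence 405/540 nm; normalised to medium-only and DMSO wells, Hill fit.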
# Numbers without * were called inactive; i = inactive; ? = inconclusive; . = no result shown; ! = repeats disagree; [ ] = another dose, or the depositor's remark. In the library only some 7.4% were active in any assay of this set; here they are far more common. Unless noted, the call rests on the fitted dose curve; in most records, active means well fitted curve in the direction sought with a large enough effect; inconclusive means small, poorly fitted or top-dose-only effect, or another doubt; inactive means no such curve, though single readings can be large; an effect the other way counts as inactive or inconclusive. Unless noted, on the % scale 0 is the no-effect control and ±100 the full control effect; potency means the concentration at half of the fitted maximal effect.
SMILES,hNpr1 antagonist,SNCA expr inh,Luciferase inh,HEK293 tox,3T3 cytotox,HEK293 viab
COc1cccc(S(=O)(=O)N2CCC3(CC2)C(=O)NN=C3c2ccccn2)c1,25%,24%,i,-15%,-20%,-13%
Cc1nn(C)c(C)c1S(=O)(=O)N1CCC2(CC1)CC(N1CCN(C)CC1)CCO2 (stereo not given),-10%,-16%,i,-1%,i,6%
CCN(CC)C(=O)c1cccc2c1CCN2C(=O)Nc1cccc(C)c1,-15%,43%,i,?,?,-27%
COc1ccc(C(=O)N[C@@H]2CCC[C@@H]2C(=O)NCc2ccc(C)cc2)cn1,4%,12%,i,-7%,-3%,-10%
O=C(c1ccccn1)c1cnn2c(-c3ccncc3)ccnc12,.,.,.,.,.,2%
Fc1ccc2nc(CO[C@H]3CN(Cc4ccccn4)C[C@H]3F)[nH]c2c1,4%[70.6 µM],-2%[87.6 µM],i,-11%[172 µM],-2%[138 µM],5%[87.6 µM]
O=C1NCCCCCCN(Cc2ccncc2)[C@@H]2CN(C(=O)Nc3ccccc3F)CC[C@@H]12,0%,-5%,i,-6%,-22%,-5%
Cc1ccc(NC(=O)N2CCc3c(c4ccccc4n3CC3CC3)C2)cc1,-26%,73%,14µM*,?,25µM*,1%
COCCS(=O)(=O)c1ncc(CN(C)C(C)c2ccon2)n1Cc1ccccc1 (stereo not given),1%,28%,i,-6%,?,-4%
CCN1CCc2[nH]cnc2C12CCN(C(=O)c1cccc3nccnc13)CC2,1%,7%,i,?,2%,2%
CC(=O)Nc1ccc(S(=O)(=O)N[C@H]2CO[C@H]3[C@@H]2OC[C@@H]3Nc2nccc(C(C)(C)C)n2)cc1,16µM*,-23%,?,?,?,-8%
CC(C)C[C@@H]1N[C@H](C(=O)NCc2ccc(C(F)(F)F)cc2)Cc2c[nH]c3cccc1c23,-7%[70.6 µM],?,i,32µM*,28µM*,?
CN(C)Cc1cc(C[C@@H]2C[C@H](N(Cc3ccco3)Cc3ccco3)C2(C)C)no1,-4%[70.6 µM],?,i,71µM*,79µM*,3%[87.6 µM]
CCc1nncn1C1CCN(S(=O)(=O)c2cc(F)cc(F)c2)CC1,2%,-22%,i,-23%,-17%,-4%
Cc1cc(C(=O)NCc2cccnc2N2CCCC(O)C2)c(C)o1 (stereo not given),3%,14%,i,7%,-5%,5%
Cc1ccc(NC(=O)N(C)CC2CCOC2)c(Cl)c1 (stereo not given),-1%,-10%,i,5%,1%,-10%
COCCn1c(C)nnc1-c1cc(-c2ccnc(OC)c2)ccn1,2%[70.6 µM],-1%[87.6 µM],i,-12%[172 µM],?,3%[87.6 µM]
Cc1ccc(-c2ncc(C(=O)N3CCOC(CCN)C3)c(=O)[nH]2)cc1 (stereo not given),0%,13%,i,0%,3%,-10%
Cc1ccc(C)c(-n2nc(-c3c(C)nc4scc(CC(=O)NCc5ccco5)n4c3=O)cc2C)c1,-19%,?,i,35µM*,?,8.9µM*
CCS(=O)(=O)N1CCCC(c2nc(C(C)C)no2)CCNC(=O)CC1 (stereo not given),5%,-3%,i,-16%,-8%,2%
Cc1ccc(C(=O)N2CCCC(c3nc(CCOCC4CC4)no3)C2)s1 (stereo not given),.,-7%,.,?,?,-9%
CC1(C)C(=O)N(CC2CCOCC2)[C@H]2CN(Cc3cccs3)C[C@@H]2[S+]1(=O)[O-],-3%[70.6 µM],?,i,0%[172 µM],79µM*,6%[87.6 µM]
O=C(Cn1nc2c(cc1=O)CCCCC2)NCCn1ccc2c(Cl)cccc21,-22%,?,i,79µM*,?,-4%
CN(C)c1nccnc1OC1CCN(C(=O)CC2CCCC2)C1 (stereo not given),6%,87%,35µM*,?,-7%,-4%
CC1CCN(CC2CCCCCN2C(=O)Nc2ccc3c(c2)OCCO3)CC1 (stereo not given),-13%,41%,16µM*,?,-14%,-12%
SMILES,hNpr1 antagonist,SNCA expr inh,Luciferase inh,HEK293 tox,3T3 cytotox,HEK293 viab
CC(C)(C)C(=O)Nc1cc(-c2ccncc2)nn1-c1ccccc1,.,4%[87.6 µM],.,-7%[172 µM],-17%[138 µM],-13%[87.6 µM]
CCCCN(C)C(=O)c1cccc2c1CCN2C(=O)Nc1ccc(OC)cc1,-8%,-16%,18µM*,?,-21%,-20%
CC(=O)Nc1cccc(-c2ncc3c(n2)OCCN(c2ccccc2)C3=O)c1,4%[70.6 µM],24%[87.6 µM],28µM*,-6%[172 µM],18µM*,-9%[87.6 µM]
COCc1nc(C2CCCN(C(=O)Cc3ccc(OC)cc3)C2)no1 (stereo not given),-4%,52%,i,0%,3%,4%[12.5 µM]
COCCCNC(=O)C1(C)CN(Cc2ccccc2)Cc2ccc(NCC(C)C)nc21 (stereo not given),5%[70.6 µM],?,i,89µM*,?,-19%[87.6 µM]
COc1cccc(OCC2CN(Cc3cccc(C(F)(F)F)c3)C(=O)c3c(ccnc3-c3ccc(OCC(=O)O)cc3)O2)c1OC (stereo not given),0%,38%,45µM*,5%,?,2%
COc1ccccc1-c1ccc(CN2CCCCC2C(=O)NC(C)C)cc1 (stereo not given),.,.,.,79µM*,?,.
c1ccc(-c2nc(-c3ccncc3)no2)c(OC2CCN(C3CCCC3)C2)c1 (stereo not given),4%,10%,i,?,?,-9%
O=C(NC1CCCCC1)N1Cc2[nH]cnc2C[C@H]1c1nc(-c2ccc(Cl)cc2)no1,-5%[70.6 µM],?,?,i,-27%[174 µM],-6%[87.6 µM]
CN1CCC(N[C@H]2C[C@@H](Cc3cc(CN(C)Cc4ccccc4)on3)C2(C)C)CC1,-18%[70.6 µM],-19%[87.6 µM],i,40µM*,28µM*,-11%[87.6 µM]
C1CC(Cc2noc(C3CCOCC3)n2)CN1 (stereo not given),4%,-20%,i,79µM*,?,-1%
COc1ccc(CCNC(=O)c2cc(-c3ccccc3F)nc3c2cnn3C)cc1,.,.,.,35µM*,?,.
O=C(Nc1cccc(C(F)(F)F)c1)c1cc(CN2CCOCC2)on1,.,5%,.,.,.,-2%
O[C@@H]1C[C@@H](c2nc(-c3ccc4c(c3)OCO4)no2)N(Cc2ccccc2)C1,-5%[70.6 µM],173%[87.6 µM],50µM*,?,?,-3%[87.6 µM]
COc1ccc(-c2cc(C[C@H]3CNCC[C@H]3CC(=O)NCc3ccc(OC)c(OC)c3)no2)cc1,1%,-18%,i,-29%,?,7%
COc1cccc(-c2cc(C3CCN(C(=O)Nc4ccc(C)cc4C)CC3)[nH]n2)c1,-19%,4%,i,45µM*,?,-1%
